TLR4-MyD88 BLA: inhibitors of human TLR4-MyD88 binding; actives 0.18% (n = 200,000); inhibition, % at 8.4 µM; HeLa CL3-4 TLR4/MyD88 BLA complementation, FRET ratio; AID 861; in the data active means inhibition above about 25%;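 further: 0% = vehicle and 100% = reference inhibitor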
NOD2-RIPK2 inh: inhibitors of human NOD2-RIPK2 interaction. O43353. inhibition, % at 4.98 µM. CHO BLA complementation NOD2-RIPK2, CCF4 ratio. actives 0.38% (n = 360,000). AID 624267; in the data active means inhibition above about 21%;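 further: 0% = vehicle only and 100% = reference blocker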
TLR9-MyD88 inh: TLR9-MyD88 interaction inhibition | Q9NR96+Q99836 | CHO BLA complementation TLR9-MyD88, CCF4 FRET ratio | inhibition, % at 4.98 µM | actives 0.21% (n = 340,000);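 active means inhibition above the mean over all tested compounds plus 3 SD, cut at about 21% in these data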;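 further: 0% = DMSO only wells and 100% = clavulanate BLA inhibitor control wells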
TMEM16A inh: inhibitors of mouse TMEM16A calcium-activated chloride channel. HEK293 TMEM16A/YFP iodide influx fluorescence, ionomycin. normalized B-score (activity score, 25-100; higher = stronger inhibition) at 10 µM. actives 1.2% (n = 310,000). AID 588511;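 active means ratio plate-corrected score three or more library SD toward inhibition, starting fluorescence score within five deviations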;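 further: score derived from kinetic fluorescence span divided by baseline fluorescence per well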
TMEM16A act: activates or potentiates the mouse TMEM16A chloride channel. actives 0.3% (n = 340,000). HEK293 TMEM16A/YFP-H148Q/I152L, iodide quench fluorescence; active compounds read low. AID 623877. B-score at 10 µM. Q8BHY3;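 active means fluorescence-ratio B-score plate-corrected deviation score at least 3 library SD below zero, with starting fluorescence score within 5 deviations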;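 further: channel opened by trigger with iodide after compound preincubation; score built on the fluorescence ratio of max minus min over baseline; more negative score means more quench and so TMEM16A activation or potentiation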
m5-HT2A agonist: activates the mouse 5-HT2A serotonin receptor. P35363. CHO-K1 mHTR2A beta-arrestin complementation, luminescence; percent of 30 µM serotonin response. activation, % at 7.6 µM. actives 0.66% (n = 360,000). AID 624169;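 active means activation above a run cutoff, the mean activation of all tested compounds plus 3 SD, cut at about 14% in these data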;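 further: 0% = plate median of compound wells and 100% = 30 µM serotonin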
Target sequence (P35363 whole entry, looked up): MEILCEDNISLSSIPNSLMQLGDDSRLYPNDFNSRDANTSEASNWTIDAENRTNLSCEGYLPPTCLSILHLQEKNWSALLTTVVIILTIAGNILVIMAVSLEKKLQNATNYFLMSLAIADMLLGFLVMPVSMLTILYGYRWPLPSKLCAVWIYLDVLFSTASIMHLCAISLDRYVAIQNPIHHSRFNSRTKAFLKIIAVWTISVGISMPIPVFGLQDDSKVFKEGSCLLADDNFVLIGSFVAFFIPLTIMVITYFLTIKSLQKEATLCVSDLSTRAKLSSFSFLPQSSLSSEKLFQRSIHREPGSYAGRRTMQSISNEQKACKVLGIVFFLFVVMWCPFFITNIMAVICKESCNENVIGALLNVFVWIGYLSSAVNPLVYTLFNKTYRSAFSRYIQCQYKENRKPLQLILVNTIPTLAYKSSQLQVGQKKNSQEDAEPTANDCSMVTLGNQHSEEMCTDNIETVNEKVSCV
Active calls of the source: *; i = inactive; nt = no result shown. Sampled rows, rich in hits. Any-hit rate of the full collection: about 2.4%.

SMILES | TLR4-MyD88 BLA | NOD2-RIPK2 inh | TLR9-MyD88 inh | TMEM16A inh | TMEM16A act | m5-HT2A agonist
COc1ccc(N(CC(O)Cn2c3ccccc3c3ccccc32)S(=O)(=O)c2ccccc2)cc1 (configuration not stated) | 0 | 3 | -1 | i | -4.8* | 4
O=c1cc(-c2ccccc2)[nH]n1-c1ccc([N+](=O)[O-])cc1 | 10 | -2 | -1 | 100* | i | 5
Cc1cc(C)c2c(=O)n(CC(=O)NC3CCCC3)sc2n1 | nt | -8 | 3 | i | i | 4
CCc1cc2c3c(c1)/C(=C1/SC(N)=NC1=O)C(=O)N3C(C)(C)C=C2C | 0 | -10 | 1 | 100* | i | 3
C[C@@H]1CC[C@]2(C(=O)O)CC[C@]3(C)C(=CCC4[C@]56CC[C@@](O)(OC5)C(C)(C)C6CC[C@]43C)C2[C@H]1C (some centres not stated) | nt | -10 | 3 | 100* | i | 0
CCOc1ccccc1C(=O)N1c2ccccc2Sc2ccccc21 | -5 | 7 | -10 | 100* | i | 0
COc1ccc(CNC(=O)c2csc(Cc3ccc(OC)cc3)n2)cc1 | 12 | 6 | 2 | i | i | -2
Cc1ccc(C(=O)CN(C(=O)c2ccc(Cl)c(Cl)c2)N2C(=O)C3CCCCC3C2=O)cc1C (configuration not stated) | -3 | -2 | -10 | i | -5.5* | 14
Cc1ccccc1NC(=O)c1cccc(C(=O)Nc2ccccc2C)n1 | nt | -8 | -5 | i | i | 0
CCN(CC)C(=O)c1cccc(NC(=O)c2cc(-c3ccccn3)nc3ccccc23)c1 | nt | -6 | -3 | nt | i | 4
CCOC(=O)c1ccc(N(CC(=O)NC2CCCC2)C(=O)CNC(=O)c2ccco2)cc1 | -21 | -5 | 2 | i | i | 1
O=C(Nc1ccccc1C(F)(F)F)N1CCN(c2ccccn2)CC1 | 5 | -3 | 2 | i | i | 5
O=C(CSc1nc2c([nH]c3ccccc32)c(=O)n1-c1ccccc1F)NCC1CCCO1 (configuration not stated) | nt | -22 | -4 | i | i | -24
Cc1cc(C)c2nc(Nc3nc(CSc4nc5ccccc5[nH]4)cc(=O)[nH]3)nc(C)c2c1 | nt | -16 | 2 | nt | -6.4* | 1
CCCCCOc1ccc(Br)cc1CSC(=N)N | -6 | 10 | 1 | nt | -7.7* | -4
S=C(Nc1ccccc1)N1CCCCCCC1 | -10 | -1 | 6 | i | -4.6* | 2
Cc1ccc(/C=C/C(=O)O)cc1S(=O)(=O)Nc1ccc(C(=O)O)cc1 | nt | 0 | 4 | i | i | 6
Cc1nn(C(C)C(=O)Nc2sc3c(c2C#N)CCCC3)c(C)c1[N+](=O)[O-] (configuration not stated) | -3 | 0 | 0 | 100* | i | -1
Cc1ccccc1NC(=O)C1C2CCCC1C2c1ccccc1 (configuration not stated) | -13 | 0 | 0 | i | i | -1
CC(=O)c1ccc(OCc2cc(C(=O)N3CCC(Oc4ccccc4C)CC3)no2)cc1 | nt | -3 | -5 | 100* | i | -4
CN1C(C(=O)NCc2cccc(Br)c2)CC2Cn3c(nc4cc(Cl)c(Cl)cc43)C21 (configuration not stated) | nt | -15 | -4 | i | -4.8* | 3
O=C(O)c1ccc(S(=O)(=O)c2ccc3c(c2)C(=O)N(NC(=O)c2cccnc2)C3=O)cc1 | nt | 1 | -13 | i | i | 4
O=C(/C=C/c1ccccc1O)c1ccco1 | nt | 4 | 10 | i | i | 6
CC(=O)c1c(O)c(C)c(O)c2c1OC1=Cc3c(c(C)nn3C)C(=O)C12C (configuration not stated) | nt | 0 | 5 | nt | nt | 1
O=C(NC(Nc1nc2ccc([N+](=O)[O-])cc2s1)(C(F)(F)F)C(F)(F)F)c1ccccc1Cl | -17 | 19 | 1 | 100* | i | 2
SMILES | TLR4-MyD88 BLA | NOD2-RIPK2 inh | TLR9-MyD88 inh | TMEM16A inh | TMEM16A act | m5-HT2A agonist
CC(=O)Nc1ccc(S(=O)(=O)Nc2nccc(C)n2)cc1 | nt | -13 | -5 | i | i | 0
CN1CCN(C(=O)C2CCC(=O)N(Cc3cccc(C(F)(F)F)c3)C2)CC1 (configuration not stated) | nt | 2 | 1 | i | i | -5
COCCNC(=S)N(CCc1c(C)[nH]c2ccc(Cl)cc12)Cc1cccs1 | 0 | 2 | -3 | 100* | i | -2
O=Cc1ccc(OC(=O)c2cc(Cl)nc3ccccc23)cc1 | 2 | -6 | 3 | i | i | 6
COc1cc(OC)cc(C(=O)OCC(=O)N(C)c2ccccc2)c1 | nt | 0 | -16 | i | i | 5
CC1(c2ccc(OC(F)F)cc2)NC(=O)N(/N=C/c2c(O)ccc3ccccc23)C1=O (configuration not stated) | 4 | -13 | -10 | i | -4.7* | -3
CCOc1ccc(Br)cc1/C(C)=N\NC1=NCCN1 | 11 | -4 | -7 | 100* | i | -4
Cc1ccc(S(=O)(=O)N2CCC(=O)N(C(COCc3cccc(C(F)(F)F)c3)Cc3ccccc3)CC2)cc1 (configuration not stated) | -11 | -5 | -5 | i | -19* | 10
S=C(Nc1nc2c(s1)CCCC2)NC1CC1 | nt | 4 | 0 | i | i | 6
Cc1nn(-c2ccccc2)c(C)c1NC(=O)COc1ccc2ccccc2c1 | -5 | 49* | 8 | i | i | 3
Cc1ccc(CSCCNC(=O)c2ccc(Cl)c(S(=O)(=O)N3CCOCC3)c2)cc1 | 0 | -10 | 3 | 25* | i | -4
CCOC(=O)N1CCN(c2ccc(C(=O)c3cccc(F)c3)cc2)CC1 | 2 | -6 | -11 | 25* | i | -4
CCOC(=O)c1ccc(NC(=S)N2CCSC2c2ccc(Cl)cc2)cc1 (configuration not stated) | -4 | 1 | 3 | 100* | -7.7* | 1
O=C(CCCCCN1C(=O)[C@@H]2Cc3ccccc3CN2C1=O)Nc1cccc(F)c1 | nt | 3 | -5 | 25* | i | 1
Cc1nn(-c2ccccc2)c(C)c1NC(=O)COc1ccc(Br)cc1Cl | 4 | -4 | -7 | 25* | i | -1
C=C1C(=O)[C@]23C[C@H]1CC[C@H]2[C@]1(C)[C@@H](O)CC[C@@](C)(C(=O)O)[C@H]1C[C@@H]3O | nt | -4 | nt | nt | nt | 4
CCCCNC(=O)OCC(CC)NC(=O)OC(C)C (configuration not stated) | 6 | 1 | 0 | i | i | 11
Cc1cc(C)c(CSc2ncc(-c3ccc([N+](=O)[O-])cc3)[nH]2)c(C)c1 | 14 | 41* | 17 | i | i | -5
Cc1ccc(SCC(=O)N2c3ccccc3Sc3ccccc32)cc1 | -6 | -2 | 2 | 100* | i | 3
COc1ccccc1OCc1nnc(SCC(=O)c2cc(Cl)ccc2OC)o1 | -4 | -7 | -5 | 100* | i | -3
Cc1cc(F)ccc1-c1cc(C(=O)Nc2ccccc2)[nH]n1 | nt | -2 | nt | nt | nt | -8

High-throughput results from PubChem.
